Results as given in the supplement of paper PMC13380429.

test system: Vero E6 infected with SARS-CoV-2; test: morphology score (similarity to uninfected cells); higher = more like uninfected cells; details: 24 h

**Q.** `Cc1onc(-c2c(Cl)cccc2Cl)c1C(=O)N[C@@H]1C(=O)N2[C@@H]1SC(C)(C)[C@@H]2C(=O)O` [dicloxacillin] (10 µM) was tested. Which morphology score did it give?
**A.** 0.0315

**Q.** With `CCCCCNCC(N)=O` [milacemide] (10 µM) as the molecule, how does the morphology score read?
**A.** 0.0276

**Q.** How did the morphology score turn out when `O=C(O)c1cc(O)c2c(c1)C(=O)c1cccc(O)c1C2=O` [rhein] (10 µM) was run?
**A.** 0.272

**Q.** With `Cn1cc(-c2cnn3c(N)c(Br)c([C@@H]4CCCNC4)nc23)cn1` (10 µM) as the molecule, how does the morphology score read?
**A.** 0.535

**Q.** For `CCc1cc(/C(C)=N/OCc2ccc(C3CCCCC3)c(C(F)(F)F)c2)ccc1CN1CC(C(=O)O)C1` [siponimod] (10 µM), which morphology score is on record?
**A.** 0.0973

**Q.** Which morphology score does the source give for `CCN(C(C)=O)c1cccc(-c2ccnc3c(C#N)cnn23)c1` (10 µM) here?
**A.** 0.0588

**Q.** `CCC(=O)NS(=O)(=O)c1ccc(-c2c(-c3ccccc3)noc2C)cc1` [parecoxib] (10 µM) was tested. Which morphology score did it give?
**A.** 0.0867

**Q.** For `CC(C)CN(C[C@@H](OP(=O)(O)O)[C@H](Cc1ccccc1)NC(=O)O[C@H]1CCOC1)S(=O)(=O)c1ccc(N)cc1` [fosamprenavir] (10 µM), which morphology score is on record?
**A.** -0.123

**Q.** How did the morphology score turn out when `Cc1cc(O)cc2c1O[C@](C)(CCC[C@H](C)CCC[C@H](C)CCCC(C)C)CC2` [D-delta-tocopherol] (10 µM) was run?
**A.** -0.14

**Q.** With `O=c1c2ccccc2[se]n1-c1ccccc1` [ebselen] (10 µM) as the molecule, how does the morphology score read?
**A.** 0.34

**Q.** How did the morphology score turn out when `CC(C)Nc1cccnc1N1CCN(C(=O)c2cc3cc(NS(C)(=O)=O)ccc3[nH]2)CC1` [delavirdine] (10 µM) was run?
**A.** 0.0195

**Q.** `N#Cc1cnc2cnc(NCc3cccnc3)cc2c1Nc1ccc(F)c(Cl)c1` (10 µM) was tested. Which morphology score did it give?
**A.** 0.0314

**Q.** Which morphology score does the source give for `CC[C@H](C)C(=O)O[C@H]1C[C@H](O)C=C2C=C[C@H](C)[C@H](CC[C@@H](O)C[C@@H](O)CC(=O)O)[C@H]21` (10 µM) here?
**A.** 0.0616

**Q.** How did the morphology score turn out when `COC(=O)/C=C/C(=O)OCCN1C(=O)CCC1=O` [diroximel-fumarate] (10 µM) was run?
**A.** 0.0691

**Q.** For `CN(C)CCCSC(=N)N` [dimaprit] (10 µM), which morphology score is on record?
**A.** 0.245

**Q.** With `O=C(c1ccc(Cl)o1)N1CC2CNCC2C1` (stereo not given) (10 µM) as the molecule, how does the morphology score read?
**A.** 0.187

**Q.** How did the morphology score turn out when `Cc1cnc(Nc2ccc(N3CCN(C)CC3)cc2)nc1Nc1cccc(S(=O)(=O)NC(C)(C)C)c1` (0.833333 µM) was run?
**A.** 0.106

**Q.** With `CC(C)C1=C2[C@H]3CC[C@@H]4[C@@]5(C)CC[C@H](OC(=O)CC(C)(C)C(=O)O)C(C)(C)[C@@H]5CC[C@@]4(C)[C@]3(C)CC[C@@]2([C@@H](O)CN(CCN(C)C)Cc2ccc(Cl)cc2)CC1=O` (10 µM) as the molecule, how does the morphology score read?
**A.** 0.203

**Q.** `COc1ccc(S(=O)(=O)Nc2c(C)cc(C)cc2C)cc1` (10 µM) was tested. Which morphology score did it give?
**A.** 0.217

**Q.** Which morphology score does the source give for `NS(=O)(=O)c1cc2c(cc1C(F)(F)F)NCNS2(=O)=O` [hydroflumethiazide] (10 µM) here?
**A.** 0.112

**Q.** `CC(C)N(CCCNC(=O)Nc1ccc(C(C)(C)C)cc1)C[C@H]1O[C@@H](n2ccc3c(N)ncnc32)[C@H](O)[C@@H]1O` (10 µM) was tested. Which morphology score did it give?
**A.** -0.157

**Q.** Which morphology score does the source give for `Cc1ccc(Cl)c(Nc2ccccc2C(=O)O)c1Cl` [meclofenamic-acid] (10 µM) here?
**A.** 0.0323

**Q.** With `Cc1ccc(CNc2ncnc3ccc(-c4ccc(CO)o4)cc23)o1` (10 µM) as the molecule, how does the morphology score read?
**A.** 0.497

**Q.** Which morphology score does the source give for `CC1=C(CCC(=O)O)c2cc3[nH]c(cc4nc(cc5[nH]c(cc1n2)c(C)c5C(C)O)C(C)=C4C(C)O)c(C)c3CCC(=O)O` (stereo not given) [hematoporphyrin] (10 µM) here?
**A.** -0.184

**Q.** `O=C(Nc1ccc([N+](=O)[O-])cc1O)Nc1ccccc1Br` (0.833333 µM) was tested. Which morphology score did it give?
**A.** 0.0726

**Q.** How did the morphology score turn out when `CCCc1cc(C)[nH]c(=O)c1CNC(=O)c1cc(-c2ccc(N3CCN(C(C)C)CC3)nc2)cc2c1cnn2C(C)C` (10 µM) was run?
**A.** 0.0705

**Q.** For `CC(=N)NCc1cccc(CN)c1` (10 µM), which morphology score is on record?
**A.** -0.0209

**Q.** With `C[C@@H]1CN([C@H]2CC[C@](C#N)(c3ccc(F)cc3)CC2)CC[C@]1(C(=O)O)c1ccccc1` [levocabastine] (10 µM) as the molecule, how does the morphology score read?
**A.** -0.0824

**Q.** With `O=C1Nc2ccc(Cl)c3c2C1(CCCCN1CC=C(c2ccc(Cl)cc2)CC1)CCC3` (stereo not given) (0.833333 µM) as the molecule, how does the morphology score read?
**A.** 0.0484

**Q.** `O=C(O)COc1cccc(CN(Cc2ccc(-n3cccn3)cc2)S(=O)(=O)c2cccnc2)c1` [taprenepag] (10 µM) was tested. Which morphology score did it give?
**A.** -0.0257

**Q.** How did the morphology score turn out when `CC1(C)O[C@@H]2C[C@H]3[C@@H]4CCC5=CC(=O)C=C[C@]5(C)[C@@]4(F)[C@@H](O)C[C@]3(C)[C@]2(C(=O)CO)O1` (10 µM) was run?
**A.** 0.0142

**Q.** With `CC(C)(C)NS(=O)(=O)c1cncc(-c2cc(F)c3nc(N)nn3c2)c1` (10 µM) as the molecule, how does the morphology score read?
**A.** 0.0263

**Q.** How did the morphology score turn out when `Nc1ccn([C@@H]2CS[C@H](CO)O2)c(=O)n1` [lamivudine] (10 µM) was run?
**A.** -0.00863

**Q.** For `COC(=O)[C@H](CC(C)C)NC(=O)[C@@H](N)CC(C)C` [leucylleucine-methyl-ester] (10 µM), which morphology score is on record?
**A.** 0.113

**Q.** Which morphology score does the source give for `CC(=O)SC[C@@H](C)C(=O)N1CCC[C@H]1C(=O)N[C@@H](Cc1ccccc1)C(=O)O` [alacepril] (10 µM) here?
**A.** 0.171

**Q.** `C=C1C(=O)[C@]23[C@H](O)[C@H]1CC[C@H]2[C@@]12CO[C@]3(O)[C@@H](O)[C@@H]1C(C)(C)CC[C@@H]2O` [Oridonin (Isodonol)] (0.833333 µM) was tested. Which morphology score did it give?
**A.** 0.108

**Q.** Which morphology score does the source give for `COc1ccc2c(O[C@@H]3C[C@H]4C(=O)N[C@]5(C(=O)NS(=O)(=O)C6CC6)C[C@H]5/C=C\CCCCN(C)C(=O)[C@@H]4C3)cc(-c3nc(C(C)C)cs3)nc2c1C` [simeprevir] (10 µM) here?
**A.** 0.0609

**Q.** Which morphology score does the source give for `Cc1cccc(C)c1NC(=O)[C@@H](C)N` [tocainide] (10 µM) here?
**A.** -0.0832

**Q.** Which morphology score does the source give for `CC(C)NC[C@@H](C(=O)N1CCN(c2ncnc3c2[C@H](C)C[C@H]3O)CC1)c1ccc(Cl)cc1` (10 µM) here?
**A.** 0.0963

**Q.** With `NC(=O)c1nc(F)cnc1O` [Favipiravir] (10 µM) as the molecule, how does the morphology score read?
**A.** 0.0924
